# Measurements: the antibiotic and cytotoxicity screens of Wong et al. (2023)
# Hit rate of the full screen: of about 39,000 compounds, about 1,500 (3.8%) were called active. The sample as a whole holds a higher share of actives than the screen did.
# Tested on: HSkMC (human skeletal muscle cells)
# Assay: cytotoxicity call (relative viability < 0.9)
# Settings: 10 µM
row,Structure (SMILES),cytotoxicity call
1,C[C@@H]1CCCCO[C@@H](CN(C)C(=O)Nc2cccc3ccccc23)[C@H](C)CN([C@@H](C)CO)C(=O)c2cc(NS(=O)(=O)c3cn(C)cn3)ccc2O1,inactive
2,O=C(NCCCN1CCOCC1)Nc1ccc(Cc2ccc(NC(=O)NCCCN3CCOCC3)cc2)cc1,inactive
3,C[C@@H]1CN([C@H](C)CO)C(=O)c2cc(NC(=O)Nc3ccc(C(F)(F)F)cc3)ccc2O[C@H]1CN(C)Cc1ccc(Oc2ccccc2)cc1,inactive
4,C[C@H](CO)N1C[C@H](C)[C@@H](CN(C)Cc2ccc(C(F)(F)F)cc2)Oc2ccc(NC(=O)Nc3ccc(C(F)(F)F)cc3)cc2CC1=O,active
5,COc1ccc(-c2nc(N3CCOCC3)c3sc(CN(C)c4ncc(C(=O)NO)cn4)cc3n2)cn1,active
6,C[C@H]1CN([C@@H](C)CO)C(=O)CCCn2nncc2CO[C@H]1CN(C)C(=O)c1cc(-c2ccccc2)on1,inactive
7,O=C(c1cccnc1)N1C[C@H]2[C@@H](c3ccccc31)[C@@H](CO)N2C(=O)CN1CCOCC1,inactive
8,C[C@@H]1CN([C@H](C)CO)C(=O)Cc2cc(NC(=O)Nc3ccc(C(F)(F)F)cc3)ccc2O[C@H]1CN(C)C(=O)Nc1ccc(C(F)(F)F)cc1,active
9,C[C@@H]1CN([C@H](C)CO)C(=O)c2c(c3ccccc3n2C)-c2ccccc2CO[C@@H]1CN(C)S(=O)(=O)c1ccc(C(F)(F)F)cc1,inactive
10,CC(C)(C)[S@](=O)N1Cc2cc(C(=O)N[C@@H]3CCN(Cc4ccccc4)C3)nc(-c3cccc(-c4cccnc4)c3)c2[C@@H]1CCO,inactive
11,C=CCNC(=O)CSc1nc(=O)cc(N)[nH]1,inactive
12,CC(=O)OC1CCC2(C)C(CCC3C2CCC2(C)C3CC3OC4(CCC(C)CO4)C(C)C32)C1 (centres undefined),inactive
13,C[C@@H]1CCCCO[C@H](CN(C)C(=O)c2ccccc2)[C@H](C)CN([C@@H](C)CO)C(=O)c2cc(NC(=O)Nc3ccc(F)cc3)ccc2O1,inactive
14,CCO[C@@H]1OC(C(=O)N2CCOCC2)=C[C@H](c2coc3ccccc3c2=O)[C@H]1CCCOC(=O)NCCCCCC(=O)NO,inactive
15,Cc1ccc(S(=O)(=O)N(C)C[C@H]2OCCCC[C@H](C)Oc3ccc(NC(=O)Nc4ccc(F)cc4)cc3C(=O)N([C@H](C)CO)C[C@@H]2C)cc1,inactive
16,C[C@@H]1CN([C@@H](C)CO)C(=O)c2cc(NC(=O)Nc3ccc(C(F)(F)F)cc3)ccc2O[C@@H]1CN(C)Cc1ccc(-c2ccccc2)cc1,active
17,Cc1ccc(S(=O)(=O)N[C@H]2CC[C@@H](CC(=O)N3CCC(Cc4ccccc4)CC3)O[C@@H]2CO)cc1,inactive
18,C[C@@H]1CCCCO[C@@H](CN(C)CC2CCCCC2)[C@H](C)CN([C@@H](C)CO)C(=O)c2cc(NC(=O)Nc3ccc(C(F)(F)F)cc3)ccc2O1,active
19,COCC#Cc1ccc2c(c1)O[C@@H](CN(C)C(=O)CN(C)C)[C@H](C)CN([C@@H](C)CO)S2(=O)=O,inactive

row,Structure (SMILES),cytotoxicity call
1,C[C@H]1CN([C@@H](C)CO)C(=O)Cc2cc(NC(=O)Nc3ccc(F)cc3)ccc2O[C@@H]1CN(C)Cc1ccc(C(F)(F)F)cc1,inactive
2,CCCNC(=O)c1cc2c(c(-c3cccc(-c4cc5ccccc5o4)c3)n1)[C@@H](CCO)N(C(=O)NC(C)C)C2,inactive
3,CCc1ccc(/C=C2\SC(=O)N(CCCCCCNC(=O)c3ccccc3Nc3ccc([N+](=O)[O-])c4nonc34)C2=O)cc1,active
4,C[C@@H]1CCCCO[C@@H](CN(C)C(=O)C2CCCCC2)[C@H](C)CN([C@@H](C)CO)C(=O)c2cc(NS(=O)(=O)c3ccc(Cl)cc3)ccc2O1,inactive
5,C[C@@H]1CN([C@H](C)CO)C(=O)c2cccc(NS(=O)(=O)c3ccccc3)c2O[C@@H]1CN(C)Cc1ccc(Cl)c(Cl)c1,inactive
6,C[C@@H]1CN([C@@H](C)CO)C(=O)Cc2cc(NC(=O)CCN3CCOCC3)ccc2O[C@H]1CN(C)Cc1ccccc1,inactive
7,Nc1ncn([C@@H]2O[C@H](CO)[C@@H](O)[C@H]2O)c(=O)n1,active
8,COCC(=O)Nc1ccc2c(c1)OC[C@@H](C)N(C(=O)c1ccccc1F)C[C@H](C)[C@@H](OC)CN(C)C2=O,inactive
9,COc1ccc(S(=O)(=O)N[C@H]2C=C[C@@H](CC(=O)N3CCN(c4ccccc4)CC3)O[C@H]2CO)cc1,inactive
10,COc1ccc(NC(=O)N(C)C[C@H]2Oc3ccc(NC(=O)CCCCCC(=O)Nc4ccccc4N)cc3C(=O)N([C@@H](C)CO)C[C@@H]2C)cc1,inactive
11,COc1ccc(S(=O)(=O)Nc2ccc3c(c2)CC(=O)N([C@H](C)CO)C[C@@H](C)[C@@H](CN(C)Cc2ccc(Cl)c(Cl)c2)O3)cc1,active
12,C[C@H](CO)N1C[C@H](C)[C@@H](CN(C)Cc2ccc(Cl)c(Cl)c2)Oc2ccc(NS(=O)(=O)c3ccccc3)cc2C1=O,inactive
13,C[C@H]1CN([C@@H](C)CO)C(=O)c2cccc(NC(=O)Nc3ccccc3)c2O[C@@H]1CN(C)C(=O)Nc1ccc(C(F)(F)F)cc1,inactive
14,C[C@@H]1CCCCO[C@H](CN(C)Cc2ccc(Cl)c(Cl)c2)[C@H](C)CN([C@@H](C)CO)C(=O)c2cc(NS(C)(=O)=O)ccc2O1,inactive
15,C[C@@H]1CCCCO[C@H](CN(C)C(=O)c2ccccc2)[C@@H](C)CN([C@H](C)CO)C(=O)c2cc(NC(=O)C3CCCCC3)ccc2O1,inactive
16,C[C@@H]1CCCCO[C@H](CN(C)S(=O)(=O)c2cccs2)[C@H](C)CN([C@@H](C)CO)C(=O)c2cc(NC(=O)Cc3ccccc3)ccc2O1,inactive
17,Oc1ccc(F)c2ccccc12,inactive
18,C[C@@H]1CN([C@@H](C)CO)S(=O)(=O)c2ccc(C#Cc3ccccc3F)cc2O[C@@H]1CN(C)C(=O)c1ccc2c(c1)OCO2,inactive
